PubChem BioAssay (EPA / NIEHS)
Results filed as inconclusive are left out. The source made the active and inactive calls. How the source made its calls: active means hit-call score of the fitted dose curve at least 0.9, where 1 is the maximum; inconclusive means response in the unintended direction; inactive means score below 0.9.

Assay: ACEA_AR_antagonist_AUC_viability: ACEA Biosciences xCELLigence Real-Time Cell Analysis on Androgen Receptor Antagonism for Viability (AID 2283776);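 further: 22Rv1 human prostate cancer cells growing on impedance electrode plates; area under impedance growth curve at 80 h after dosing as viability; hits lower the growth signal relative to DMSO meaning cytotoxicity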
Outline: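 Impedance read-out (RT-CES): area under growth curve at 80 h post-dose, loss of signal scored vs DMSO baseline. 22Rv1 cells; 8-pt 1:4 series, top 100 uM final, ≤0.5% DMSO; biological duplicate.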

SMILES	outcome	AC50
CCCCCCCCCOS(=O)(=O)O	inactive	–
CCCCCC(=O)O[C@]1(C(C)=O)CC[C@H]2[C@@H]3CCC4=CC(=O)CC[C@]4(C)[C@H]3CC[C@@]21C	–	0.416 µM (active)
CCNC(=S)NCC	inactive	–
[Na+]	inactive	–
C1=COCCC1	inactive	–
CC(C)N(c1ccccc1)C(C)C	inactive	–
CC(=O)CC(=O)N(C)C	inactive	–
O=C(OCc1ccccc1)c1ccccc1O	inactive	–
CN(C)C(=O)Nc1ccccc1	inactive	–
CNC(=C[N+](=O)[O-])NCCSCc1ccc(CN(C)C)o1	inactive	–
c1coc(CNc2ncnc3nc[nH]c23)c1	inactive	–
O=Cc1ccccc1O	inactive	–
CCOCC(C)O (stereo unspecified)	inactive	–
CC(=O)c1ccc2ccccc2c1	inactive	–
CC1=CCC(C(C)(C)O)CC1 (stereo unspecified)	inactive	–
CCCCOCCOCCOCCO	inactive	–
c1ccc(OCCOc2ccccc2)cc1	inactive	–

Assay: ACEA_ER_AUC_viability: ACEA Biosciences xCELLigence Real-Time Cell Analysis on Estrogen Receptor Agonism for Viability (AID 2283782);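 further: continuous compound exposure with impedance area under curve over 80 h; hit means loss of impedance signal meaning reduced cell growth or viability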
Outline: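 T-47D human breast cells in phenol red-free RPMI1640 with 10% charcoal-stripped FBS were dosed with an 8-point 1:4 dilution series from 100 uM top final concentration, in duplicate. Impedance-based growth was followed for 80 h; AUC analysed versus DMSO.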

SMILES	AC50	outcome
CCCCCC(=O)O[C@]1(C(C)=O)CC[C@H]2[C@@H]3CCC4=CC(=O)CC[C@]4(C)[C@H]3CC[C@@]21C	49.8 µM (active)	–
OCCCO	–	inactive
CC(=N[Si](C)(C)C)O[Si](C)(C)C	–	inactive
O=C(OCc1ccccc1)c1ccccc1O	94.3 µM (active)	–
CC=CC(=O)C1=C(C)C=CCC1(C)C	–	inactive
CCCCCCCCCCCCN1CCOCC1	80.3 µM (active)	–
O=c1cc[nH]cc1	–	inactive
COc1ccc2[nH]cc(CCNC(C)=O)c2c1	–	inactive
c1ccc(OCCOc2ccccc2)cc1	–	inactive
